Assay outcomes (PubChem BioAssay)
Compounds with a hit are over-represented: about 12% of the library has one in this group of screens.
USP28 inh: inhibitors of human USP28 deubiquitinase; Ubiquitin carboxyl-terminal hydrolase 28 (Homo sapiens), Q96RU2; 47,000 tested, 3% active; inhibition, % at 25 µM; purified USP28, Ub-rhodamine cleavage fluorescence, 30 min
OTUD3 inh: inhibitors of human OTUD3 deubiquitinase. OTU domain-containing protein 3 (Homo sapiens), Q5T2D3. purified OTUD3, Ub-rhodamine fluorescence, 2 h. inhibition, % at 25 µM. 47,000 tested, 0.7% active
Target sequence (Q5T2D3 whole entry, looked up, the tested form may be a part): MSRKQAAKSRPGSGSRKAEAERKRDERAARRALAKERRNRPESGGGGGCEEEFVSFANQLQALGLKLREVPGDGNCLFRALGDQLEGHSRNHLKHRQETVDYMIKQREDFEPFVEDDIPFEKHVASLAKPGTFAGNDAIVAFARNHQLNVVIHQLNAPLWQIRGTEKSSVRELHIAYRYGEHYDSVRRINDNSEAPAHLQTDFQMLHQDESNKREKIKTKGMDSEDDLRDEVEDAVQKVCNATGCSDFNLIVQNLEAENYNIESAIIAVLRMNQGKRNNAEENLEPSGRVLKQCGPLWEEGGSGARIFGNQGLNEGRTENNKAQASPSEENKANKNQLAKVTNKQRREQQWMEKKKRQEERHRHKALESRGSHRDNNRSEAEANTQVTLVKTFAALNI
USP30 block: inhibitors of human USP30 deubiquitinase; Ubiquitin carboxyl-terminal hydrolase 30 (Homo sapiens), Q70CQ3; purified USP30, Ub-rhodamine cleavage fluorescence; inhibition, % at 25 µM; 47,000 tested, 5.3% active; AID 1645860, 2021
USP17 block: inhibitors of human USP17 deubiquitinase | Ubiquitin carboxyl-terminal hydrolase 17-like protein 5 (Homo sapiens), A8MUK1 | 47,000 tested, 6.5% active | inhibition, % at 50 µM | AID 1645855, 2021 | purified USP17, Ub-rhodamine cleavage fluorescence, 3 h
Numbers stand for hits; . = inactive; / = not tested or not shown. Rule as the data show it: active = inhibition above about 30%; inactive = the rest.

SMILES	USP28 inh	OTUD3 inh	USP30 block	USP17 block
Cc1ccc(-n2c(=O)[nH]c3c(C(N)=O)nc(C4CCCCC4)nc32)cc1	.	.	.	.
CO/C1=C\C(C)=C/[C@@H](C)[C@@H](O)[C@@H](C)C/C(C)=C/C=C/[C@H](OC)[C@@H]([C@@H](C)[C@@H](O)[C@H](C)[C@@]2(O)C[C@@H](OC(=O)/C=C/C(N)=O)[C@H](C)[C@@H](C(C)C)O2)OC1=O	.	.	.	56
CC1CCN(C(=O)CCS(=O)(=O)c2ccc3c(c2)NC(=O)CCS3)CC1	.	.	.	.
COc1ccc(-n2nc(C)c3c2NC(=O)CC3C(=O)c2ccc3c(c2)OCCO3)cc1 (stereo unspecified)	.	.	.	.
Nc1c(C(=O)Nc2ccc3c(c2)OCO3)sc2nc(-c3cccnc3)ccc12	32.9	.	.	61.1
COc1cc(C(=O)Nc2ncc3c(n2)CC(c2ccc(C)cc2)CC3=O)cc(OC)c1OC (stereo unspecified)	.	.	.	.
Cc1ccc(NCc2cc3c(C(C)(C)C)nn(-c4ccc(Cl)cc4)c3[nH]c2=O)cc1C	.	.	.	42.8
O=C(NCc1noc(C2CCCCC2)n1)c1ccccc1	.	.	.	.
COc1ccc(OC)c(C(C(=O)NC2CCCCC2)N(C(=O)c2ccc3c(c2)OCCO3)c2ccc(C)cc2)c1 (stereo unspecified)	.	.	40.9	.
Cc1c(-c2ccc(C#N)cc2)oc2ccc(Br)cc2c1=O	.	.	.	69.7
Cc1noc(C)c1-c1ccc(S(=O)(=O)Nc2ccccc2)cc1	.	.	30	.
CCn1cc(C(=O)NCc2ccc(F)cc2F)c(=O)c2ccc(C)nc21	.	.	.	41
COc1cc2c(cc1OC)C(COc1ccccc1OC)N(C(=O)c1ccc3ccccc3c1)CC2 (stereo unspecified)	.	.	.	52
COc1ccc(CC(=O)Nc2cc(N3CCCS3(=O)=O)ccc2C)cc1	.	.	.	.
O=C(Nc1ccccc1)c1ccc(-c2ccccc2)s1	/	.	/	54.0
COc1ccc(-c2ccnc(SCC(=O)Nc3ccccc3F)n2)cc1	.	.	65	71
COc1ccc(-c2c3c(=O)n(C)c(=O)n(C)c3cn2CCc2ccc(OC)c(OC)c2)cc1	.	.	.	.
O=S(=O)(Nc1nnc(C2CC2)s1)c1cccc2nonc12	/	.	/	37
O=C(NCc1ccc(F)cc1F)c1c(O)c2cnn(-c3ccc(F)cc3)c2[nH]c1=O	.	.	.	.
Cc1ccccc1NC(=O)c1c(C)sc2c(=O)n(C(C)C)cnc12	.	.	.	32
O=C(/C=C/c1cccc([N+](=O)[O-])c1)Nc1nc2n(n1)C(c1ccccc1)CC(=O)N2 (stereo unspecified)	.	.	38	.
COc1ccc(OC)c2sc(N(Cc3ccncc3)C(=O)c3ccco3)nc12	.	.	43	.
Cc1nc(-c2noc(-c3cccnc3)n2)cn1CC(=O)NC1CCCCC1	.	.	.	.
COc1cc2[nH]c3c(N4CCC(C(N)=O)(N5CCCCC5)CC4)ncnc3c2cc1OC	.	.	30	.
O=C(COc1ccccc1F)N1CCC(Cc2ccccc2)CC1	.	.	.	.
SMILES	USP28 inh	OTUD3 inh	USP30 block	USP17 block
Fc1cccc(Cc2nc(-c3ccc4nncn4c3)no2)c1	/	.	/	.
C=C1CCC[C@]2(C)C[C@H]3OC(=O)C(CN4CCCCC4C)[C@H]3CC12 (stereo partly specified)	.	.	43	.
Cc1ccc(OCC(=O)N2CC[C@@H]3CN(CC(C)C)S(=O)(=O)[C@@H]3CC2)cc1	.	.	.	.
CCOC(=O)N1CCN(C(=O)CNC(=O)c2cc3c(OC)cccc3[nH]2)CC1	.	.	.	.
COc1ccc(NC(=O)c2nnn(-c3ccccc3F)c2C)cc1OC	74	.	.	.
CCOC(=O)C1CCN(C(=O)COc2ccc3c(=O)c(Oc4ccc(F)cc4)c(C)oc3c2)CC1	.	.	30	.
O=C(Cn1cnc2cc3c(cc21)OCCO3)NCCc1ccc(F)cc1	.	.	.	.
COc1ccc(CCNC(=O)c2nn(C3CCS(=O)(=O)C3)c3c2CCCC3)cc1 (stereo unspecified)	.	.	.	.
Cc1cccc(-n2ncc(C(=O)Nc3cccc(F)c3)c2-n2cccc2)c1	.	.	34	.
c1ccc(-c2cc(CSc3nc4ccccc4[nH]3)no2)cc1	.	.	.	33
COc1ccccc1-c1nc(-c2nnn(Cc3ccc(C)cc3)c2C)no1	71.9	.	30.4	.
Cc1nc(-c2ccc(C(=O)Nc3cccc(F)c3)cc2)cs1	.	.	.	.
C=C1CCC[C@]2(C)C[C@H]3OC(=O)C(CN4CCC(C(=O)OCC)CC4)[C@H]3CC12 (stereo partly specified)	.	.	.	.
Cc1ccccc1Cn1c(CCNC(=O)c2ccco2)nc2ccccc21	.	.	.	.
COc1ccc(Cl)cc1C(=O)Nc1cnc(N2CCN(C)CC2)nc1	.	.	.	.
